Source: PubChem BioAssay AID1159580 (chemical genetic matrix, 2015)
In all, about 5,500 compounds went through this assay and about 2,000 (36%) were called active. Not shown: some 18% with an inconclusive outcome. Rule as the data show it: active = normalized growth mostly below about 0.91 (no sharp cut-off); inconclusive = no clear call, values can overlap the other calls; inactive = mostly above about 0.92. The list shows a part of the results.

Experiment: chemical genetic growth profiling, strain panel (AID 1159580);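 also: tested at 20 µM; growth read once vehicle control cultures reached saturation at 30 °C; 1 = growth at the plate median or of vehicle wells; lower values mean less growth of the strain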
Conditions: growth OD

Measured: normalized growth

CN=C(N)NCCCC(N)C(=O)O (stereo unspecified)
inactive: S. cerevisiae deletion strains, locus YAL013W, strain DEP1, stronger effect = lower value 1.02 | S. cerevisiae deletion strains, locus YBR021W, strain FUR4, stronger effect = lower value 1.03 | S. cerevisiae deletion strains, locus YBR229C, strain ROT2, stronger effect = lower value 1.01 | S. cerevisiae deletion strains, locus YCL029C, strain bik1, stronger effect = lower value 0.996 | S. cerevisiae deletion strains, locus YDL035C, strain GPR1, stronger effect = lower value 1.04 | S. cerevisiae deletion strains, locus YDL074C, strain BRE1, stronger effect = lower value 1.05 | S. cerevisiae deletion strains, locus YDL101C, strain DUN1, stronger effect = lower value 1.03 | S. cerevisiae deletion strains, locus YDL134C, strain PPH21, stronger effect = lower value 1.01 | S. cerevisiae deletion strains, locus YDL185W, strain tfp1, stronger effect = lower value 1.02 | S. cerevisiae deletion strains, locus YDL192W, strain arf1, stronger effect = lower value 1.01 | S. cerevisiae deletion strains, locus YDR101C, strain arx1, stronger effect = lower value 1.01 | S. cerevisiae deletion strains, locus YDR150W, strain NUM1, stronger effect = lower value 1.02 | S. cerevisiae deletion strains, locus YDR162C, strain NBP2, stronger effect = lower value 1.03 | S. cerevisiae deletion strains, locus YDR318W, strain mcm21, stronger effect = lower value 1.04 | S. cerevisiae deletion strains, locus YDR388W, stronger effect = lower value 0.993 | S. cerevisiae deletion strains, locus YDR502C, strain sam2, stronger effect = lower value 1.01 | S. cerevisiae deletion strains, locus YEL061C, strain CIN8, stronger effect = lower value 1.01 | S. cerevisiae deletion strains, locus YER110C, stronger effect = lower value 0.997 | S. cerevisiae deletion strains, locus YER155C, strain BEM2, stronger effect = lower value 1.01 | S. cerevisiae deletion strains, locus YER167W, strain BCK2, stronger effect = lower value 1.05 | S. cerevisiae deletion strains, locus YGL078C, strain dbp3, stronger effect = lower value 1.01 | S. cerevisiae deletion strains, locus YGL086W, strain mad1, stronger effect = lower value 1.03 | S. cerevisiae deletion strains, locus YGL248W, strain PDE1, stronger effect = lower value 1.01 | S. cerevisiae deletion strains, locus YGR078C, strain PAC10, stronger effect = lower value 1.04 | S. cerevisiae deletion strains, locus YGR135W, strain pre9, stronger effect = lower value 1.02 | S. cerevisiae deletion strains, locus YGR229C, strain SMI1, stronger effect = lower value 1.05 | S. cerevisiae deletion strains, locus YGR252W, strain gcn5, stronger effect = lower value 1.17 | S. cerevisiae deletion strains, locus YHR030C, strain SLT2, stronger effect = lower value 1.01 | S. cerevisiae deletion strains, locus YHR079C, strain IRE1 (second series), stronger effect = lower value 0.995 | S. cerevisiae deletion strains, locus YHR094C, strain hxt1, stronger effect = lower value 0.986 | S. cerevisiae deletion strains, locus YHR129C, strain ARP1, stronger effect = lower value 1.01 | S. cerevisiae deletion strains, locus YHR200W, strain rpn10, stronger effect = lower value 1.02 | S. cerevisiae deletion strains, locus YIL066C, strain RNR3, stronger effect = lower value 1.03 | S. cerevisiae deletion strains, locus YIL073C, strain SPO22, stronger effect = lower value 1.09 | S. cerevisiae deletion strains, locus YIL125W, strain kgd1, stronger effect = lower value 1.01 | S. cerevisiae deletion strains, locus YIR030C, strain dcg1, stronger effect = lower value 0.997 | S. cerevisiae deletion strains, locus YJL095W, strain BCK1, stronger effect = lower value 1.02 | S. cerevisiae deletion strains, locus YJL134W, strain LCB3, stronger effect = lower value 1.02 | S. cerevisiae deletion strains, locus YJL168C, strain set2, stronger effect = lower value 0.987 | S. cerevisiae deletion strains, locus YJL187C, strain SWE1 (second series), stronger effect = lower value 1.02 | S. cerevisiae deletion strains, locus YJR043C, strain POL32, stronger effect = lower value 1.06 | S. cerevisiae deletion strains, locus YJR075W, strain HOC1, stronger effect = lower value 1.07 | S. cerevisiae deletion strains, locus YKL009W, strain mrt4, stronger effect = lower value 1.03 | S. cerevisiae deletion strains, locus YKL068W, stronger effect = lower value 1.01 | S. cerevisiae deletion strains, locus YKL085W, strain MDH1 (second series), stronger effect = lower value 1.03 | S. cerevisiae deletion strains, locus YKL085W, strain MDH1, stronger effect = lower value 1.03 | S. cerevisiae deletion strains, locus YKL190W, strain CNB1, stronger effect = lower value 1.02 | S. cerevisiae deletion strains, locus YKR001C, strain vps1, stronger effect = lower value 1.02 | S. cerevisiae deletion strains, locus YLR039C, strain RIC1, stronger effect = lower value 1.07 | S. cerevisiae deletion strains, locus YLR058C, strain SHM2, stronger effect = lower value 1.02 | S. cerevisiae deletion strains, locus YLR102C, strain apc9, stronger effect = lower value 0.986 | S. cerevisiae deletion strains, locus YLR262C, strain YPT6, stronger effect = lower value 1.1 | S. cerevisiae deletion strains, locus YLR268W, strain sec22, stronger effect = lower value 1.01 | S. cerevisiae deletion strains, locus YLR330W, strain CHS5, stronger effect = lower value 1.01 | S. cerevisiae deletion strains, locus YLR342W, strain FKS1 (second series), stronger effect = lower value 1.09 | S. cerevisiae deletion strains, locus YLR371W, strain rom2, stronger effect = lower value 0.975 | S. cerevisiae deletion strains, locus YLR418C, strain cdc73, stronger effect = lower value 1.01 | S. cerevisiae deletion strains, locus YML016C, strain PPZ1, stronger effect = lower value 1.02 | S. cerevisiae deletion strains, locus YML032C, strain rad52, stronger effect = lower value 1.05 | S. cerevisiae deletion strains, locus YML124C, strain tub3, stronger effect = lower value 1.01 | S. cerevisiae deletion strains, locus YMR078C, strain ctf18, stronger effect = lower value 1 | S. cerevisiae deletion strains, locus YMR223W, strain ubp8, stronger effect = lower value 1.04 | S. cerevisiae deletion strains, locus YMR263W, strain SAP30, stronger effect = lower value 1.04 | S. cerevisiae deletion strains, locus YMR307W, strain GAS1, stronger effect = lower value 1.14 | S. cerevisiae deletion strains, locus YNL067W, strain RPL9B, stronger effect = lower value 1.02 | S. cerevisiae deletion strains, locus YNL128W, strain TEP1, stronger effect = lower value 1.03 | S. cerevisiae deletion strains, locus YNL153C, strain GIM3, stronger effect = lower value 1.03 | S. cerevisiae deletion strains, locus YNL233W, strain BNI4, stronger effect = lower value 1.03 | S. cerevisiae deletion strains, locus YNL250W, strain rad50, stronger effect = lower value 1.02 | S. cerevisiae deletion strains, locus YNL271C, strain bni1, stronger effect = lower value 1.01 | S. cerevisiae deletion strains, locus YNL298W, strain CLA4, stronger effect = lower value 1.04 | S. cerevisiae deletion strains, locus YNL307C, strain MCK1, stronger effect = lower value 1.02 | S. cerevisiae deletion strains, locus YNL322C, strain KRE1, stronger effect = lower value 1.02 | S. cerevisiae deletion strains, locus YNR052C, strain pop2, stronger effect = lower value 1 | S. cerevisiae deletion strains, locus YOL006C, strain TOP1, stronger effect = lower value 1.05 | S. cerevisiae deletion strains, locus YOL012C, strain htz1 1.01 | S. cerevisiae deletion strains, locus YOL147C, strain pex11, stronger effect = lower value 0.995 | S. cerevisiae deletion strains, locus YOR061W, strain CKA2, stronger effect = lower value 1.02 | S. cerevisiae deletion strains, locus YOR069W, strain VPS5, stronger effect = lower value 1.01 | S. cerevisiae deletion strains, locus YOR136W, strain idh2, stronger effect = lower value 1.02 | S. cerevisiae deletion strains, locus YOR144C, strain elg1, stronger effect = lower value 1.01 | S. cerevisiae deletion strains, locus YOR184W, strain ser1, stronger effect = lower value 1.07 | S. cerevisiae deletion strains, locus YOR316C, strain cot1, stronger effect = lower value 0.99 | S. cerevisiae deletion strains, locus YPL055C, strain LGE1, stronger effect = lower value 1.1 | S. cerevisiae deletion strains, locus YPL241C, strain CIN2, stronger effect = lower value 1.02 | S. cerevisiae deletion strains, locus YPR119W, strain clb2, stronger effect = lower value 0.984 | S. cerevisiae deletion strains, locus YPR141C, strain kar3, stronger effect = lower value 1.02 | S. cerevisiae deletion strains, locus YPR163C, strain tif3, stronger effect = lower value 1 | S. cerevisiae deletion strains, locus YPR167C, strain met16, stronger effect = lower value 1.01 | S. cerevisiae deletion strains, strain wtn01, stronger effect = lower value 0.994 | S. cerevisiae strains, strain wild type, stronger effect = lower value 1.03
